# Experimental data reported in PubChem BioAssay (Tox21).
# A number with no mark means an inactive call. Records with an inconclusive call do not appear. Where a call stands in place of a potency, no number is given. Activity calls are given as the source filed them. Unless noted, the call rests on the fitted dose curve; in most records, active means well fitted curve in the direction sought with a large enough effect in the repeat runs; inconclusive means weak or mixed curves; inactive means no such curve, though single readings can be large; an effect the other way counts as inactive or inconclusive.
# How the values were obtained:
# [1] = qHTS assay for small molecule agonists of the p53 signaling pathway (AID 651631; calls by dose curve; further: nearly all actives have a fitted effect of over 15% in size)
# In short: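 p53RE-bla HCT-116 cells; compounds 16 h, 37 °C; LiveBLAzer B/G FRET substrate 2 h RT; fluorescence intensity read-out, qHTS format.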
# [2] = qHTS assay for small molecule agonists of the p53 signaling pathway - cell viability (AID 651633; calls by dose curve;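 further: p53RE-bla HCT reporter cells with a stable beta-lactamase p53 reporter; series mostly up to about 83 µM; nearly all actives have a fitted effect of over 30% in size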)
# In short: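 p53RE-bla cells were treated with compound for 16 hours at 37 C. Cytotoxicity was then measured as CellTiter-Glo luminescence after 30 min at room temperature.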
# [3] = qHTS assay for small molecules that induce genotoxicity in human embryonic kidney cells expressing luciferase-tagged ATAD5 - cell viability (AID 651634; calls by dose curve; further: nearly all actives have a fitted effect of over 25% in size)
# In short: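 Quantitative high-throughput format. HEK293T cells expressing ATAD5 fused to luciferase were plated at 2,000 cells/well and treated 15.5 hr with compound versus DMSO. Viability was determined by fluorescent live-cell protease substrate, 30 min at 37C.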
# [4] = qHTS assay for small molecule disruptors of the mitochondrial membrane potential - cell viability (AID 720634; calls by dose curve;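 further: human HepG2 liver cancer cells; series mostly up to about 83 µM; nearly all actives have a fitted effect of over 20% in size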)
# In short: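 Same-well counter-screen: following the MMP dye addition, CellTiter-Glo was added to 1 hr compound-treated HepG2 cells and luminescence read after 30 min at room temperature.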
# [5] = qHTS assay to test for compound auto fluorescence at 590 nm (red) in HepG2 cells (AID 720674)
# In short: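 Fluorescence at 590 nm emission following 540 nm excitation was recorded from HepG2 wells one hour after compound transfer, with DMSO-only wells as vehicle and Rose Bengal sodium equivalency as the scale.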
# [6] = qHTS assay to test for compound auto fluorescence at 535 nm (green) in HepG2 cells (AID 720675)
# [7] = qHTS assay to test for compound auto fluorescence at 460 nm (blue) in HEK293 cells (AID 720678)
# In short: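 HEK293 cells (2,000 per well, medium with 10% dialyzed FBS) attached for 4-5 hr at 37C, then received compound and stood overnight at 37C, 5% CO2. Blue fluorescence was read at Ex/Em 405/460 nm and expressed relative to triamterene.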
# [8] = qHTS assay to test for compound auto fluorescence at 590 nm (red) in HEK293 cells (AID 720679)
# In short: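 HEK293 cells (2,000/well, medium with 10% dialyzed FBS) attached for 4-5 hr at 37C, received 23 nL compound and were incubated overnight at 37C, 5% CO2. Red fluorescence was then read at 540/590nm Ex/Em, referenced to Rose Bengal sodium.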
# [9] = qHTS assay to test for compound auto fluorescence at 535 nm (green) in HEK293 cells (AID 720680)
# [10] = qHTS assay to test for compound auto fluorescence at 460 nm (blue) in HEK293 cell free culture (AID 720681)
# In short: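 Compounds were added to cell-free DMEM with 10% FBS and fluorescence read directly. The blue channel used 405 nm excitation and 460 nm emission, with triamterene as the reference fluorophore.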
# [11] = qHTS assay to test for compound auto fluorescence at 535 nm (green) in HEK293 cell free culture (AID 720682)
# In short: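 Cell-free medium (DMEM, 10% FBS) receives compound or DMSO by pintool. Plate read directly at Ex 485/Em 535 nm. Signal converted to fluorescein equivalency.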
# [12] = qHTS assay to test for compound auto fluorescence at 590 nm (red) in HEK293 cell free culture (AID 720683)
# In short: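 Cell-free wells of DMEM with 10% FBS received compound, and intrinsic fluorescence was read at excitation/emission 540/590 nm. Values expressed as equivalence to Rose Bengal sodium.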
# [13] = qHTS assay to test for compound auto fluorescence at 590 nm (red) in HepG2 cell free culture (AID 720684)
# In short: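 Rose Bengal sodium served as the reference for red signal. Test compounds were dispensed into serum-containing MEM (10% FBS) without cells, and plates were read at 540/590 nm.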
# [14] = qHTS assay to test for compound auto fluorescence at 460 nm (blue) in HepG2 cell free culture (AID 720685)
# In short: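 Cell-free plates of MEM plus 10% FBS received 23 nL compound or DMSO vehicle; blue-channel (405/460 nm) intensity scored against triamterene as reference fluorophore.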
# [15] = qHTS assay to test for compound auto fluorescence at 535 nm (green) in HepG2 cell free culture (AID 720686)
# [16] = qHTS assay to test for compound auto fluorescence at 460 nm (blue) in HepG2 cells (AID 720687)
# In short: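 HepG2 cells in MEM with 10% FBS, attached overnight at 37 C, were exposed to compound or DMSO for 1 hr at 37 C, 5% CO2. Blue fluorescence was read at 405/460 nm, with triamterene as reference fluorophore.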
# [17] = target: Glucocorticoid receptor (Homo sapiens) (UniProt P04150); experiment: qHTS assay to identify small molecule agonists of the glucocorticoid receptor (GR) signaling pathway (AID 720691; active means well fitted activation curve with a large enough effect in the signal ratio in the repeat runs, not every such curve was filed as active; the % refers to the signal ratio)
# Glucocorticoid receptor (Homo sapiens), sequence (P04150 whole entry, looked up): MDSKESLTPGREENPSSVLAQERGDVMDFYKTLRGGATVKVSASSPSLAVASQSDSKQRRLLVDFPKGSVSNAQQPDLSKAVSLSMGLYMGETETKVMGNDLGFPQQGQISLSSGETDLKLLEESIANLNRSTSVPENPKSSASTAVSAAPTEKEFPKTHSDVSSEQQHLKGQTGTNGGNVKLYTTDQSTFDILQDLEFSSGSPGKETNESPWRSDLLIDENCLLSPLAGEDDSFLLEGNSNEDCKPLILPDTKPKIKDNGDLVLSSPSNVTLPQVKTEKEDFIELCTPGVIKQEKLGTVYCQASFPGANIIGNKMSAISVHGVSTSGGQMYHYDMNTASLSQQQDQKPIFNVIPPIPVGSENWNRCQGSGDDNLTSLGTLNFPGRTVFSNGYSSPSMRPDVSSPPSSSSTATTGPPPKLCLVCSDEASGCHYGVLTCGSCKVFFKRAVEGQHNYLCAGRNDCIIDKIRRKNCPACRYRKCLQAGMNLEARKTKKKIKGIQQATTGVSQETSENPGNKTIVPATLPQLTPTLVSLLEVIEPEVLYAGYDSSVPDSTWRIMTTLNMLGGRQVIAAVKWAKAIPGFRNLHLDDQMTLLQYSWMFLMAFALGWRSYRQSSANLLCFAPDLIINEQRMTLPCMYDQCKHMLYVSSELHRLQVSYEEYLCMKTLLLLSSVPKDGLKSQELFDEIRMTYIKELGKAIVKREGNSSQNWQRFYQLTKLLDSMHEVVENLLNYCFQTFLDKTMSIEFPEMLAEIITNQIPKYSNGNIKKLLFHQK
# In short: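 A HeLa cervical cancer line expressing GR and a glucocorticoid response element-driven beta-lactamase gene is treated with compounds for 18 h; LiveBLAzer B/G FRET substrate is then applied and fluorescence read.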
# [18] = qHTS assay for small molecule disruptors of the mitochondrial membrane potential (AID 720635); further: potency means the concentration at half of the fitted maximal effect
# In short: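 HepG2 cells exposed to compound 1 hr at 37C, then Mito-MPS dye 30 min. Ratio read of aggregate (540/590 nm) versus monomer (490/535 nm) fluorescence.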
# [19] = qHTS assay for small molecules that induce genotoxicity in human embryonic kidney cells expressing luciferase-tagged ATAD5 (AID 651632); further: nearly all actives have a fitted effect of over 15% in size
# In short: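 Test compounds were delivered by pin tool onto HEK293T reporter cells (2,000/well) expressing ATAD5 fused to luciferase. After 16 hr at 37C, 5% CO2, Amplite was added for 30 min at room temperature and luminescence was measured.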
# [20] = target: Glucocorticoid receptor (Homo sapiens) (UniProt P04150); experiment: qHTS assay to identify small molecule antagonists of the glucocorticoid receptor (GR) signaling pathway (AID 720692; active means well fitted inhibition curve with a large enough effect in the signal ratio in the repeat runs, not every such curve was filed as active; the % refers to the signal ratio)
# In short: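 GRE-bla HeLa line, dex-stimulated (5 nM final). Compound exposure 18 h, 37 C. Beta-lactamase FRET read after 2 h RT substrate.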
compound,measurement,setting,value
BrCCCCCBr,outcome,[1],inactive
same,outcome,[2],inactive
same,Potency,[3],inactive
same,outcome,[4],inactive
same,outcome,[5],inactive
same,outcome,[6],inactive
same,outcome,[7],inactive
same,outcome,[8],inactive
same,outcome,[9],inactive
same,outcome,[10],inactive
same,outcome,[11],inactive
same,outcome,[12],inactive
same,outcome,[13],inactive
same,outcome,[14],inactive
same,outcome,[15],inactive
same,outcome,[16],inactive
same,Potency,[17],inactive
CC(C)CCCC(C)(C)O,outcome,[1],inactive
same,Potency,[3],inactive
same,outcome,[4],inactive
same,Potency,[18],inactive
same,outcome,[5],inactive
same,outcome,[6],inactive
same,outcome,[7],inactive
same,outcome,[8],inactive
same,outcome,[9],inactive
same,outcome,[10],inactive
same,outcome,[11],inactive
same,outcome,[12],inactive
same,outcome,[13],inactive
same,outcome,[14],inactive
same,outcome,[15],inactive
same,outcome,[16],inactive
CO[C@@H]1[C@@H](OC(N)=O)[C@@H](O)[C@H](Oc2ccc3c(O)c(NC(=O)c4ccc(O)c(CC=C(C)C)c4)c(=O)oc3c2C)OC1(C)C,outcome,[1],inactive
same,Potency,[19],inactive
same,Potency,[3],inactive
same,outcome,[4],inactive
same,"fluorescence, relative to Rose Bengal",[5],-0.195% [at 18.6 µM]
same,"fluorescence, % of fluorescein control",[6],-0.0594% [at 18.6 µM]
same,"fluorescence, % of triamterene",[7],0.0216% [at 18.6 µM]
same,"fluorescence, % of fluorescent control",[8],0.173% [at 18.6 µM]
same,"fluorescence, % of fluorescein",[9],-0.0123% [at 18.6 µM]
same,"fluorescence, % of fluorescent control",[10],0.0286% [at 18.6 µM]
same,activity change,[11],-0.156% [at 18.6 µM]
same,"fluorescence, % of fluorescent control",[12],0.0652% [at 18.6 µM]
same,"fluorescence, % of fluorescent control",[14],0.0828% [at 18.6 µM]
same,"fluorescence, % of fluorescein control",[15],-0.0494% [at 18.6 µM]
same,"fluorescence, % of fluorescent control",[16],0.0292% [at 18.6 µM]
same,Potency,[17],inactive
same,outcome,[20],inactive
CC(C)C[C@H](NC(=O)CNC(=O)[C@H](Cc1ccc(O)cc1)NC(=O)[C@H](CO)NC(=O)[C@H](Cc1c[nH]c2ccccc12)NC(=O)[C@H](Cc1cnc[nH]1)NC(=O)[C@@H]1CCC(=O)N1)C(=O)N[C@@H](CCCN=C(N)N)C(=O)N1CCC[C@H]1C(=O)NCC(N)=O (stereo in doubt),outcome,[1],inactive
same,outcome,[2],inactive
same,Potency,[3],inactive
same,outcome,[4],inactive
same,Potency,[18],inactive
same,outcome,[6],inactive
same,outcome,[7],inactive
same,outcome,[8],inactive
same,outcome,[9],inactive
same,outcome,[10],inactive
same,outcome,[11],inactive
same,outcome,[12],inactive
same,outcome,[13],inactive
same,outcome,[14],inactive
same,outcome,[15],inactive
same,outcome,[16],inactive
Nc1ccc2cc(S(=O)(=O)O)cc(O)c2c1,outcome,[1],inactive
same,outcome,[2],inactive
same,Potency,[3],inactive
same,outcome,[4],inactive
same,Potency,[18],inactive
same,outcome,[6],inactive
same,outcome,[7],inactive
same,outcome,[8],inactive
same,outcome,[9],inactive
same,outcome,[10],inactive
same,outcome,[11],inactive
same,outcome,[12],inactive
same,outcome,[13],inactive
same,outcome,[15],inactive
O=C(/N=N/C(=O)OCc1ccccc1)OCc1ccccc1,outcome,[1],inactive
same,outcome,[2],inactive
same,Potency,[3],inactive
same,outcome,[5],inactive
same,outcome,[6],inactive
same,outcome,[7],inactive
same,outcome,[8],inactive
same,outcome,[9],inactive
same,outcome,[10],inactive
same,outcome,[11],inactive
same,outcome,[13],inactive
same,outcome,[14],inactive
same,outcome,[15],inactive
same,outcome,[16],inactive
C=C(C)C(=O)OCCNC(C)(C)C,outcome,[1],inactive
same,outcome,[2],inactive
same,Potency,[3],inactive
same,outcome,[4],inactive
same,Potency,[18],inactive
same,outcome,[5],inactive
same,outcome,[6],inactive
same,outcome,[8],inactive
same,outcome,[9],inactive
same,outcome,[10],inactive
same,outcome,[11],inactive
same,outcome,[12],inactive
same,outcome,[13],inactive
same,outcome,[14],inactive
same,outcome,[15],inactive
same,outcome,[16],inactive
same,Potency,[17],inactive
same,outcome,[20],inactive
CC(=O)/C=C/C1C(C)=CCC(C)C1(C)C (configuration not stated),outcome,[1],inactive
same,outcome,[2],inactive
same,Potency,[3],inactive
same,outcome,[4],inactive
same,Potency,[18],inactive
same,outcome,[5],inactive
same,outcome,[6],inactive
same,outcome,[7],inactive
same,outcome,[8],inactive
same,outcome,[9],inactive
same,outcome,[10],inactive
same,outcome,[11],inactive
same,outcome,[12],inactive
same,outcome,[14],inactive
same,outcome,[15],inactive
same,outcome,[16],inactive
same,Potency,[17],inactive
same,outcome,[20],inactive
Cc1cc(NC(=O)C2=C(O)c3ccccc3S(=O)(=O)N2C)no1,outcome,[1],inactive
same,Potency,[3],inactive
same,outcome,[4],inactive
same,Potency,[18],2.66 µM (active)
same,outcome,[5],inactive
same,outcome,[6],inactive
same,outcome,[7],inactive
same,outcome,[8],inactive
same,outcome,[9],inactive
same,outcome,[10],inactive
same,outcome,[11],inactive
same,outcome,[12],inactive
same,outcome,[13],inactive
same,outcome,[14],inactive
same,outcome,[15],inactive
same,outcome,[16],inactive
same,Potency,[17],inactive
O=S(O)(O)=S,activation,[1],-6.63% [at 8.3 µM]
same,activation,[19],2.28% [at 8.08 µM]
same,"activity, negative = cytotoxicity",[3],-2.41% [at 8.08 µM]
same,"activity change, negative = cytotoxicity",[4],11.6% [at 8.08 µM]
same,"fluorescence, relative to Rose Bengal",[5],-0.423% [at 3.72 µM]
same,"fluorescence, % of fluorescein control",[6],0.0128% [at 3.72 µM]
same,"fluorescence, % of triamterene",[7],-0.0172% [at 3.72 µM]
same,"fluorescence, % of fluorescein",[9],-0.0177% [at 3.72 µM]
same,"fluorescence, % of fluorescent control",[10],-0.0004% [at 3.72 µM]
same,activity change,[11],-0.0159% [at 3.72 µM]
same,"fluorescence, % of fluorescent control",[12],-0.356% [at 3.72 µM]
same,"fluorescence, % of fluorescent control",[14],-0.093% [at 3.72 µM]
same,"fluorescence, % of fluorescein control",[15],0.0353% [at 3.72 µM]
same,"fluorescence, % of fluorescent control",[16],-0.0508% [at 3.72 µM]
Cc1ccc(S(=O)(=O)O)c(C)c1,outcome,[1],inactive
same,outcome,[2],inactive
same,Potency,[3],inactive
same,outcome,[4],inactive
same,outcome,[5],inactive
same,outcome,[6],inactive
same,outcome,[7],inactive
same,outcome,[8],inactive
same,outcome,[9],inactive
same,outcome,[10],inactive
same,outcome,[11],inactive
same,outcome,[12],inactive
same,outcome,[13],inactive
same,outcome,[14],inactive
same,outcome,[15],inactive
same,outcome,[16],inactive
same,Potency,[17],inactive
CC1COc2ccccc2N1 (configuration not stated),outcome,[1],inactive
same,Potency,[19],inactive
same,Potency,[3],inactive
same,outcome,[4],inactive
same,outcome,[5],inactive
same,outcome,[6],inactive
same,outcome,[7],inactive
same,outcome,[9],inactive
same,outcome,[10],inactive
same,outcome,[11],inactive
same,outcome,[12],inactive
same,outcome,[13],inactive
same,outcome,[14],inactive
same,outcome,[15],inactive
same,outcome,[16],inactive
same,Potency,[17],inactive
N[C@@H](CCC(=O)Nc1ccc([N+](=O)[O-])cc1)C(=O)O,outcome,[1],inactive
same,Potency,[19],inactive
same,Potency,[3],inactive
same,outcome,[4],inactive
same,outcome,[5],inactive
same,outcome,[6],inactive
same,outcome,[7],inactive
same,outcome,[8],inactive
same,outcome,[9],inactive
same,outcome,[10],inactive
same,outcome,[11],inactive
same,outcome,[12],inactive
same,outcome,[13],inactive
same,outcome,[14],inactive
same,outcome,[15],inactive
same,outcome,[16],inactive
same,Potency,[17],inactive
same,outcome,[20],inactive
